Results taken from PubChem BioAssay AID1823 (The Scripps Research Institute Molecular Screening Center, 2009).
About 70 (0.4%) of roughly 16,000 compounds were called active. Only a selection was taken, and actives are over-represented in it overall. Values without a mark were called inactive. Cut-off read from the data, not from the text of the source: active = inhibition above about 75%; inactive = the rest.

Test: counter-screen for Nox1 inhibitors: inhibitors of luminol chemiluminescence (AID 1823)
Conditions: HRP/luminol/H2O2 chemiluminescence counterscreen; at 6.7 µM; active compounds read high
Work on `Cn1nnnc1SCC(=O)Nc1ccc(OC(F)(F)F)cc1` yielded an inhibition of -2.01%.
Compound `CCOC(=O)c1cc(CC)sc1NC(=O)c1cccc(C(F)(F)F)c1` has an inhibition of -4.21%.
Work on `O=C(Cn1nnc2ccccc21)NCCSCc1ccco1` yielded an inhibition of -2.68%.
`CCOC(=O)C(NC(=O)c1ccco1)(Nc1cc(C)ccn1)C(F)(F)F` (stereo not drawn) showed an inhibition of -2.71%.
In the case of `CSc1n[nH]c(=O)n1-c1cccc(C(F)(F)F)c1`, the inhibition is reported as 1.69%.
Compound `COc1cc(OC)nc(S(C)(=O)=O)n1` has an inhibition of -4.97%.
`N#Cc1sccc1Br` gave an inhibition of 0.55%.
Work on `O=S(=O)(c1ccccc1)c1cc(C(F)(F)F)cc(C(F)(F)F)c1` yielded an inhibition of -1.49%.
In the case of `CC(C)S(=O)(=O)/C(C#N)=C/c1ccccc1OC(F)(F)F`, the inhibition is reported as -0.54%.
Work on `O=C(/C=C/c1cccc2ccccc12)N1CCCCC1` yielded an inhibition of 2.1%.
Work on `O=C(NNC(=S)Nc1ccccc1Cl)c1ccc(OC(F)(F)F)cc1` yielded an inhibition of 2.9%.
With `O=c1[nH]c2c(=O)[nH]c(=S)[nH]c2nc1/C=C(\O)c1ccccc1` the inhibition was -2.84%.
`FC(F)(F)c1ccc(-n2cn[nH]c2=S)cc1` gave an inhibition of 53.1%.
Compound `CNC(=O)NNC(=O)Cn1nnc(N2CCCCC2)n1` has an inhibition of 14.1%.
For `N#CC(C#N)=CNc1c(F)cccc1Cl`, the inhibition was -4.02%.
For `FC(F)(F)c1cccc(-n2c(-c3ccncc3)n[nH]c2=S)c1`, the inhibition was 97.8% (active).
With `N#C/C(=C\C=C\c1ccccc1)c1nc2ccccc2[nH]1` the inhibition was 2.56%.
In the case of `O=c1[nH]/c(=C/c2ccc(OC(F)(F)F)cc2)c(=O)[nH]/c1=C/c1ccc(OC(F)(F)F)cc1`, the inhibition is reported as 0.16%.
`CCc1cccc(C)c1N(C(C)=O)C1=NCCC(=O)S1` gave an inhibition of -4.86%.
`COC(=O)CCN1CCc2cc(N=Nc3ccc(C(F)(F)F)cc3)ccc21` gave an inhibition of 17.7%.
`Oc1c(Cl)c(Cl)c(Cl)c2ccccc12` gave an inhibition of 4.73%.
In the case of `O=C(NCc1cccnc1)Nc1cccc(NC(=O)NCc2cccnc2)c1F`, the inhibition is reported as 1.8%.
`COCn1nnc2ccccc21` gave an inhibition of 0.3%.
With `Cc1c(C)c(C)c(CSC(=N)CC#N)c(C)c1C` the inhibition was -1.01%.
`O=C(NCc1csc(-c2cccs2)n1)Nc1ccccc1-c1ccccc1` gave an inhibition of 0.51%.
In the case of `CCCN(CCC)S(=O)(=O)c1ccc(C(=O)Oc2c(C)cccc2OC)cc1`, the inhibition is reported as -5.62%.
With `N#Cc1c(C2CCCCC2)[nH]c(=S)[nH]c1=O` the inhibition was 11.2%.
`c1ccc(-c2nsc(N3CCNCC3)n2)cc1` gave an inhibition of -5%.
